Measurements: PMC7862700, “An all-to-all approach to the identification of sequence-specific readers for epigenetic DNA modifications on cytosine”

Experiments:
Assay in all cases: DAPPL (digital affinity profiling via proximity ligation, sequencing); 10 mM Tris-HCl pH 7.5, 50 mM NaCl, 1 mM DTT, 4% glycerol, room temperature, 30 min; GST-TFs on glutathione beads, 16-mer random dsDNA library, 0.1% formaldehyde crosslink after washing; high values mean tight binding
Conditions in all cases: protein: recombinant; tags: N-terminal GST; dsDNA, one strand shown
[1] = molecular target: T1, FLI1 (Homo sapiens, UniProt Q01543 1-452)
T1 sequence: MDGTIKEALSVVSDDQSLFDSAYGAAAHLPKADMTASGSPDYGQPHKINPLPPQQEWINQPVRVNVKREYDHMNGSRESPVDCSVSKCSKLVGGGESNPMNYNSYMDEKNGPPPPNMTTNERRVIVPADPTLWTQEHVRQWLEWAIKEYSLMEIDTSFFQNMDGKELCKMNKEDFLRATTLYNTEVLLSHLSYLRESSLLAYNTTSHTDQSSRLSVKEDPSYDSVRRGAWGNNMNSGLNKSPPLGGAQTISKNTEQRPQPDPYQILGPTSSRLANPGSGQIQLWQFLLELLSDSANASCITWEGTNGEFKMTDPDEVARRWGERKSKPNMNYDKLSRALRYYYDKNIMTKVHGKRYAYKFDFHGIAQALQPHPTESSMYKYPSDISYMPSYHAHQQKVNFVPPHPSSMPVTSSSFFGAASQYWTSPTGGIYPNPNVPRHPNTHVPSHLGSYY
Outline: (§1)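 Human transcription factors carrying a GST fusion were produced in yeast, bound to glutathione beads, tagged with DNA barcodes and pooled together with a tag-only sample. Each pool was held with 200 nmole of a random double-stranded 16-mer DNA library in Tris/NaCl/DTT/glycerol buffer for 30 min at room temperature, then washed, crosslinked in 0.1% formaldehyde, proximity-ligated with BsaI/T4 ligase (1 h, 37 °C), PCR-amplified and sequenced on an Illumina NextSeq500. Binding signal is the read frequency of each hexamer for a given factor divided by its frequency in the tag-only sample.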

[2] = molecular target: T2, ELK1 (Homo sapiens, UniProt P19419 1-428)
T2 sequence: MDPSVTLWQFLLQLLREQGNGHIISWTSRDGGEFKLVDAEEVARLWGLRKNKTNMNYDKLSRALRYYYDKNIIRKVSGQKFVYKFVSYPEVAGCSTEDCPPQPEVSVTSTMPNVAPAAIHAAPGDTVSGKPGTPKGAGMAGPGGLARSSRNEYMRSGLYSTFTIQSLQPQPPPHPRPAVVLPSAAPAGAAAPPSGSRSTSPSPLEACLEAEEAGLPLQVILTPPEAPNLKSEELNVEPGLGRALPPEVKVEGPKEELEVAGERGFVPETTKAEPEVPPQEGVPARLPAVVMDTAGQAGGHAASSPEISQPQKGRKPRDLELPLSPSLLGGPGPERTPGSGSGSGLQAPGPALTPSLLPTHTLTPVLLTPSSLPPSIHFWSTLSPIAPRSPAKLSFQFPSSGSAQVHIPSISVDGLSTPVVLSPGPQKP
Outline: as §1

[3] = molecular target: T3, GABPA (Homo sapiens, UniProt Q06546 1-454)
T3 sequence: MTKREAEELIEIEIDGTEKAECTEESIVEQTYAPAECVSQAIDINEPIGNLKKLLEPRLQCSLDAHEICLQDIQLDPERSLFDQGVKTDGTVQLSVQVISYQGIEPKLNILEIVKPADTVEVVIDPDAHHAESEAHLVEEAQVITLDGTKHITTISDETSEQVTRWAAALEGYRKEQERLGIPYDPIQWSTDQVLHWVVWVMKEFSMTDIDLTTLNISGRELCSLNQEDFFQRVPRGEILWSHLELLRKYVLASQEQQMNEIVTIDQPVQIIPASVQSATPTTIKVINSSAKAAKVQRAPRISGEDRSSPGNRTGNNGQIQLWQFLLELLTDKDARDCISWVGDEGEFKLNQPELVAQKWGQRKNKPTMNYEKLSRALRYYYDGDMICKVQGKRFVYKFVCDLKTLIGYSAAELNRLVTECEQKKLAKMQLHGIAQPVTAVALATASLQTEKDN
Outline: as §1

[4] = molecular target: T4, ERG (Homo sapiens, UniProt P11308 1-479)
T4 sequence: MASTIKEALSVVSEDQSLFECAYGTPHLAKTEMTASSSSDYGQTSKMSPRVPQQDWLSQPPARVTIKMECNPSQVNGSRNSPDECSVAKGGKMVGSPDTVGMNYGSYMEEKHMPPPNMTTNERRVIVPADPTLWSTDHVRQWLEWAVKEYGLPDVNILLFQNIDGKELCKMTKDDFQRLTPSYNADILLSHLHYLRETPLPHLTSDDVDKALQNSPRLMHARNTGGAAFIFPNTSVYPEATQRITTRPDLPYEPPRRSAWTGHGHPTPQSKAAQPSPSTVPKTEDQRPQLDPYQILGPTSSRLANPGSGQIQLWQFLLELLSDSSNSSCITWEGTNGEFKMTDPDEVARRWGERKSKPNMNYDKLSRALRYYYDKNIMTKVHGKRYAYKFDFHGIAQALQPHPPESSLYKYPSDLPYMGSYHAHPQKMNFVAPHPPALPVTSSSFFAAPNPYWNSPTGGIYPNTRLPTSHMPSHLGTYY
Outline: as §1

[5] = molecular target: ELF1 (Homo sapiens, UniProt P32519 1-619)
Chain of ELF1 (P32519 whole entry): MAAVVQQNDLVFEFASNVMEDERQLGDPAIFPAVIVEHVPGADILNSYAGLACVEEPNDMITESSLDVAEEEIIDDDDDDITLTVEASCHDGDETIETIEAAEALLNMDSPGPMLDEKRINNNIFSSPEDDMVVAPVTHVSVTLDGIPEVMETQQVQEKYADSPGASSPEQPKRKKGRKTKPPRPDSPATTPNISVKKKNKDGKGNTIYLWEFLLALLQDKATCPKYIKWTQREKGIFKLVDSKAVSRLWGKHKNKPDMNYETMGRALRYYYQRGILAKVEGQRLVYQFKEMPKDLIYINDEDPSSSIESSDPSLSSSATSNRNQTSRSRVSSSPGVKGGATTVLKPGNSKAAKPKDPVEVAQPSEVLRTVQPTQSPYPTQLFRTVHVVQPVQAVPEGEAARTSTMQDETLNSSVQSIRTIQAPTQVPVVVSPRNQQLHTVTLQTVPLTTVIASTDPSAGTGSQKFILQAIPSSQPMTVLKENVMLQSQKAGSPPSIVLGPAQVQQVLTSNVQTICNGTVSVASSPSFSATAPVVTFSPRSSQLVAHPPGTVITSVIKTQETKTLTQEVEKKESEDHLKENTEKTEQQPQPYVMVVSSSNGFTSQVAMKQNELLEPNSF
Outline: as §1

[6] = molecular target: T5, EHF (Homo sapiens, UniProt Q9NZC4 1-300)
T5 sequence: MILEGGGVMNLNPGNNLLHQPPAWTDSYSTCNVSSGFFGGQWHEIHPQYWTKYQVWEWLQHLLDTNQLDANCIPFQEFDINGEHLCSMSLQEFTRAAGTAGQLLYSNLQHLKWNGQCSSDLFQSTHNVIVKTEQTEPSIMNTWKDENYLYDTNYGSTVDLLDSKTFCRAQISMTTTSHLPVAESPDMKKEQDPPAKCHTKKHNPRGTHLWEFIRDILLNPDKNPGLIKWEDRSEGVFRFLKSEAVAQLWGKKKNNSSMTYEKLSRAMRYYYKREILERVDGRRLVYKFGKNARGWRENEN
Outline: as §1

[7] = molecular target: SPI1 (Homo sapiens, UniProt P17947 1-270)
Outline: as §1

[8] = molecular target: SPIB (Homo sapiens, UniProt Q01892 1-262)
Chain of SPIB (Q01892 whole entry): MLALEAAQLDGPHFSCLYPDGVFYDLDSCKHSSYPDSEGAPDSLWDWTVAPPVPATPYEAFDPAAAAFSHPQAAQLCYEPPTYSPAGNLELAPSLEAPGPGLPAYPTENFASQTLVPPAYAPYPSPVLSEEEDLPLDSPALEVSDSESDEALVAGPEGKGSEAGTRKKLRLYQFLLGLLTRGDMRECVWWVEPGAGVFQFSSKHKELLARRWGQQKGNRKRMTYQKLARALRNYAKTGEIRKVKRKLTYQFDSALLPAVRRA
Outline: as §1

[9] = molecular target: T6, ELK3 (Homo sapiens, UniProt P41970 1-407)
T6 sequence: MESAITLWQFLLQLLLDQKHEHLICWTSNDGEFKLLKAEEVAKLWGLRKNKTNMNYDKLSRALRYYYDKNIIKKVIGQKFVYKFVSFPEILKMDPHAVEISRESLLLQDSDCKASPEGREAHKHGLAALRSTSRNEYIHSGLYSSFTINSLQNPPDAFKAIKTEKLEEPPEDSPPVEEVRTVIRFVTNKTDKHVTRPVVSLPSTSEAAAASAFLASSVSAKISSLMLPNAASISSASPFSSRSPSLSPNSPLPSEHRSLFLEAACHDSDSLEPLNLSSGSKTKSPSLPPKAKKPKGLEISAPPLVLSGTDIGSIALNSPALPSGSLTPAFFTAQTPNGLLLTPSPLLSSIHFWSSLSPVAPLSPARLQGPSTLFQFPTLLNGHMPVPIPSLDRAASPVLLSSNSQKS
Outline: as §1

Q: Which results are given for TTAAAC?
A: binding signal [1]: 1.22 fold enrichment (6-mer frequency, TF over GST control); binding signal [2]: 1.18 fold enrichment (6-mer frequency, TF over GST control); binding signal [3]: 1.2 fold enrichment (6-mer frequency, TF over GST control); binding signal [4]: 1.25 fold enrichment (6-mer frequency, TF over GST control); binding signal [5]: 1.23 fold enrichment (6-mer frequency, TF over GST control); binding signal [6]: 1.26 fold enrichment (6-mer frequency, TF over GST control); binding signal [7]: 1.24 fold enrichment (6-mer frequency, TF over GST control); binding signal [8]: 1.26 fold enrichment (6-mer frequency, TF over GST control); binding signal [9]: 1.31 fold enrichment (6-mer frequency, TF over GST control)
